Test results reported in PubChem BioAssay AID1159580 (chemical genetic matrix, 2015).
The whole screen tested about 5,500 compounds, of which about 2,000 (36%) were called active. Another 18% or so got no clear call; they are omitted. Rule as the data show it: active = normalized growth mostly below about 0.91 (no sharp cut-off); inconclusive = no clear call, values can overlap the other calls; inactive = mostly above about 0.92. Some of the results follow.

Experiment: chemical genetic growth profiling, strain panel (AID 1159580);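 also: tested at 20 µM; growth read once vehicle control cultures reached saturation at 30 °C; 1 = growth at the plate median or of vehicle wells; lower values mean less growth of the strain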
Conditions: S. cerevisiae deletion strains, growth OD
[1] = locus YAL040C, strain CLN3, active compounds read low
[2] = locus YCL061C, strain MRC1 (second series), active compounds read low
[3] = locus YDR363W, strain ESC2, active compounds read low
[4] = locus YER002W, strain NOP16, active compounds read low
[5] = locus YJR075W, strain HOC1, active compounds read low
[6] = locus YMR263W, strain SAP30, active compounds read low
[7] = locus YNL153C, strain GIM3, active compounds read low
[8] = locus YNL175C, strain NOP13, active compounds read low
[9] = locus YNL197C, strain WHI3, active compounds read low
[10] = locus YNL224C, strain SQS1, active compounds read low
[11] = locus YOR083W, strain WHI5 (second series), active compounds read low

Measured: normalized growth

CC[N+](CC)(CC)CC
inactive: [1] 1.02 | [2] 1 | [3] 0.99 | [4] 0.989 | locus YGR078C, strain PAC10, active compounds read low 1 | locus YGR229C, strain SMI1, active compounds read low 1.02 | [5] 1.02 | [6] 0.994 | locus YMR307W, strain GAS1, active compounds read low 0.991 | [7] 0.986 | [8] 0.981 | [9] 1.01 | [10] 0.997 | [11] 0.999

CC#C[C@]1(O)CC[C@H]2[C@@H]3CCC4=CC(=O)CCC4=C3[C@@H](c3ccc(N(C)C)cc3)C[C@@]21C
inactive: [1] 0.978 | [2] 0.98 | locus YDR150W, strain NUM1, active compounds read low 0.981 | [3] 1.01 | [4] 1 | [5] 0.965 | [6] 0.984 | locus YNL128W, strain TEP1, active compounds read low 1.04 | [7] 0.951 | [8] 0.983 | [9] 0.998 | [10] 0.979 | locus YNL322C, strain KRE1, active compounds read low 0.965 | [11] 0.991 | locus YPL055C, strain LGE1, active compounds read low 0.99

CC#CC1(O)CCC2C3CCC4=CC(=O)CCC4=C3C(c3ccc(N(C)C)cc3)CC21C (stereo unspecified)
inactive: locus YAL021C, strain ccr4, active compounds read low 0.982 | locus YAL026C, strain drs2, active compounds read low 0.996 | locus YAL030W, strain snc1, active compounds read low 0.989 | locus YBL061C, strain skt5, active compounds read low 0.999 | locus YBR009C, strain hhf1, active compounds read low 0.998 | locus YBR023C, strain chs3, active compounds read low 0.993 | locus YBR171W, strain sec66, active compounds read low 1.01 | locus YBR231C, strain swc5, active compounds read low 1 | locus YBR279W, strain paf1, active compounds read low 0.993 | locus YCL011C, strain gbp2, active compounds read low 1 | locus YCL016C, strain dcc1, active compounds read low 1.01 | locus YCL061C, strain MRC1, active compounds read low 1.01 | locus YCL069W, strain vba3, active compounds read low 1 | locus YCR088W, strain abp1, active compounds read low 0.997 | locus YDL005C, strain med2, active compounds read low 1.01 | locus YDL040C, strain nat1, active compounds read low 0.997 | locus YDR001C, strain nth1, active compounds read low 1 | locus YDR069C, strain doa4, active compounds read low 0.994 | locus YDR137W, strain rgp1, active compounds read low 1.01 | locus YDR159W, strain sac3, active compounds read low 1.01 | locus YDR195W, strain ref2 1.07 | locus YDR297W, strain sur2, active compounds read low 0.996 | locus YDR334W, strain swr1, active compounds read low 1.02 | locus YDR335W, strain msn5, active compounds read low 0.998 | locus YDR392W, strain spt3, active compounds read low 0.966 | locus YEL003W, strain gim4, active compounds read low 0.995 | locus YEL037C, strain rad23, active compounds read low 0.99 | locus YEL061C, strain CIN8 (second series), active compounds read low 1.01 | locus YER015W, strain faa2, active compounds read low 0.996 | locus YER016W, strain bim1, active compounds read low 0.996 | locus YER111C, strain swi4, active compounds read low 1.01 | locus YER155C, strain BEM2 (second series), active compounds read low 1.01 | locus YFR010W, strain ubp6, active compounds read low 1.03 | locus YGL167C, strain pmr1, active compounds read low 1 | locus YGL173C, strain kem1, active compounds read low 1 | locus YGL227W, strain vid30, active compounds read low 1.01 | locus YGL240W, strain doc1, active compounds read low 0.987 | locus YGL253W, strain hxk2, active compounds read low 1 | locus YHR013C, strain ard1, active compounds read low 0.995 | locus YHR027C, strain rpn1, active compounds read low 1 | locus YHR142W, strain chs7, active compounds read low 0.997 | locus YJL092W, strain hpr5, active compounds read low 1 | locus YJL095W, strain BCK1 (second series), active compounds read low 0.998 | locus YJL115W, strain asf1, active compounds read low 1.02 | locus YJL129C, strain trk1, active compounds read low 0.946 | locus YJL154C, strain vps35, active compounds read low 1 | locus YJL164C, strain tpk1, active compounds read low 0.983 | locus YJL166W, strain qcr8, active compounds read low 0.99 | locus YJL187C, strain SWE1, active compounds read low 1.02 | locus YKL160W, strain elf1, active compounds read low 0.99 | locus YKR026C, strain gcn3, active compounds read low 0.993 | locus YKR091W, strain srl3, active compounds read low 0.996 | locus YLL001W, strain dnm1, active compounds read low 1.01 | locus YLL026W, active compounds read low 0.999 | locus YLL041C, strain sdh2, active compounds read low 1 | locus YLR027C, strain aat2, active compounds read low 0.997 | locus YLR221C, strain rsa3, active compounds read low 0.988 | locus YLR258W, strain gsy2, active compounds read low 0.996 | locus YLR262C, strain YPT6 (second series), active compounds read low 0.96 | locus YLR320W, strain mms22, active compounds read low 1 | locus YLR342W, strain FKS1, active compounds read low 0.995 | locus YLR357W, strain rsc2, active compounds read low 1.13 | locus YLR370C, strain arc18, active compounds read low 0.993 | locus YLR384C, strain iki3, active compounds read low 0.996 | locus YML120C, strain ndi1, active compounds read low 0.998 | locus YMR058W, strain fet3, active compounds read low 1.02 | locus YMR125W, strain sto1, active compounds read low 1.11 | locus YMR129W, active compounds read low 0.991 | locus YMR205C, strain PFK2, active compounds read low 0.998 | locus YMR231W, strain pep5, active compounds read low 1 | locus YNL071W, strain lat1, active compounds read low 1 | locus YNL209W, strain ssb2, active compounds read low 0.993 | locus YNL248C, strain rpa49, active compounds read low 1.07 | locus YNL322C, strain KRE1 (second series), active compounds read low 1.01 | locus YNR049C, strain mso1, active compounds read low 1 | locus YOR001W, strain rrp6, active compounds read low 0.996 | locus YOR070C, strain gyp1, active compounds read low 0.991 | locus YOR080W, strain dia2, active compounds read low 1.01 | locus YOR083W, strain WHI5, active compounds read low 0.976 | locus YOR106W, strain vam3, active compounds read low 0.986 | locus YOR265W, strain rbl2, active compounds read low 0.994 | locus YOR270C, strain vph1, active compounds read low 0.924 | locus YOR290C, strain snf2, active compounds read low 1.04 | locus YPL051W, strain arl3, active compounds read low 0.988 | locus YPL078C, strain atp4, active compounds read low 1.01 | locus YPL106C, strain sse1, active compounds read low 0.964 | locus YPL240C, strain hsp82, active compounds read low 0.985
